From PubChem BioAssay (Tox21)
Values joined by “and” are separate entries in the source; they are usually repeats but may differ in a detail not shown here. Identical values can stand only once. Records with an inconclusive call do not appear. A call without a number means that no potency is given here. The source holds several records for some structures; these can differ, active in one and inactive in another. Active and inactive are the calls of the source. The call rests on the fitted dose curve; in most records, active means well fitted curve in the direction sought with a large enough effect in the repeat runs; inconclusive means weak or mixed curves; inactive means no such curve, though single readings can be large; an effect the other way counts as inactive or inconclusive.

Key:
[1] = Caspase-3/7 induction in HepG2 cells by small molecules, qHTS assay (AID 1346978); further: nearly all actives have a fitted effect of over 15% in size
Procedure, shortened: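 Wild-type HepG2 cells, 2,000/well, settled 5 hr at 37 C and 5% CO2, then compound-treated for 17 hr; caspase-3/7 activity read by luminescent Caspase-Glo 3/7 after 30 min at room temperature.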

[2] = Caspase-3/7 induction in CHO-K1 cells by small molecules, qHTS cell viability counter screen (AID 1346979); further: nearly all actives have a fitted effect of over 35% in size
Procedure, shortened: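 Seeding: 1,500 CHO-K1 cells/well. Rest: 5hr, 37C. Treatment: compounds in DMSO, 16hr. Read: CellTiter-Fluor, 1hr, fluorescence.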

[3] = Caspase-3/7 induction in CHO-K1 cells by small molecules, qHTS assay (AID 1346980); further: nearly all actives have a fitted effect of over 15% in size
Procedure, shortened: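 Wild-type CHO-K1 cells exposed to compounds for 17hr at 37 C, 5% CO2. Caspase-3/7 activity then measured by Caspase-Glo 3/7 luminescence after 30min at room temperature.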

[4] = Caspase-3/7 induction in HepG2 cells by small molecules, qHTS cell viability counter screen (AID 1346981); further: series mostly up to about 92 µM; nearly all actives have a fitted effect of over 30% in size
Procedure, shortened: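 Multiplexed with the caspase-3/7 assay: HepG2 cells, 16 hr compound treatment, CellTiter-Fluor viability detection by fluorescence.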

[5] = biological target: Nuclear receptor subfamily 1 group I member 2 (Homo sapiens) (UniProt O75469); test: Human pregnane X receptor (PXR) small molecule agonists, qHTS assay (AID 1346982); further: nearly all actives have a fitted effect of over 35% in size; further: potency means the concentration at half of the fitted maximal effect
Sequence of Nuclear receptor subfamily 1 group I member 2 (Homo sapiens) (O75469 whole entry, looked up): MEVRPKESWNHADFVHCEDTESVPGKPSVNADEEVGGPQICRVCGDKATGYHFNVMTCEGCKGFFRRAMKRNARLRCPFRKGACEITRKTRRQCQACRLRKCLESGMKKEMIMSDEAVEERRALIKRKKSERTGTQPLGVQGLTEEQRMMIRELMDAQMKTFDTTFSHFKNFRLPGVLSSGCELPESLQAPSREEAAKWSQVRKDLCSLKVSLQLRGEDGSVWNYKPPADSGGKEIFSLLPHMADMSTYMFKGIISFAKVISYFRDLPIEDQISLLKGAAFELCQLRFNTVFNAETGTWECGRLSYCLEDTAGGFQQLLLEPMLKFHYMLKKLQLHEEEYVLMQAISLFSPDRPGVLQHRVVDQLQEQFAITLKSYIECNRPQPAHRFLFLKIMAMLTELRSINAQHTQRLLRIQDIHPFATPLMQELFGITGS
Procedure, shortened: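 We seeded PXR-Luc HepG2 cells in assay medium containing 5% charcoal-stripped FBS, added compounds 5 hr later, incubated 24 hr, and read luminescence with ONE-Glo reagent.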

[6] = biological target: Nuclear receptor subfamily 1 group I member 2 (Rattus norvegicus) (UniProt Q9R1A7); test: Rat pregnane X receptor (rPXR) activation by small molecules, qHTS assay (AID 1346983); details: rPXR luciferase reporter cells, One-Glo luminescence, 24 h; max activation: stronger effect = higher value; further: nearly all actives have a fitted effect of over 20% in size
Sequence of Nuclear receptor subfamily 1 group I member 2 (Rattus norvegicus) (Q9R1A7 whole entry, looked up): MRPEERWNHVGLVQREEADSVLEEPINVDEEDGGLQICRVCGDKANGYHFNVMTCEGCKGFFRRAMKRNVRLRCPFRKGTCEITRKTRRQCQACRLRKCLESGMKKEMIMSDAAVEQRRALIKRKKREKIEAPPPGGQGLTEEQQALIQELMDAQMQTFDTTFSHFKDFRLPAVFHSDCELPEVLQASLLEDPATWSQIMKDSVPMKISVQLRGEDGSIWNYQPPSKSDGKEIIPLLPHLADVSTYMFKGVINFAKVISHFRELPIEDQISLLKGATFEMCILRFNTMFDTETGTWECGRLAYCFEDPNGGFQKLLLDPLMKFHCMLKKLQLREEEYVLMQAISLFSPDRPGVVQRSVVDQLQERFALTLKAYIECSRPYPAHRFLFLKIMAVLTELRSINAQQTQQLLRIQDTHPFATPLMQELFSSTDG
Procedure, shortened: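 Cell-based rPXR activation assay: rPXR cells, 2,000 per well, rested 5hr at 37 C, then exposed to compounds in DMSO for 24 hr at 37 C. Luciferase activity read by One-Glo luminescence after 30 min at room temperature.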

[7] = biological target: Nuclear receptor subfamily 1 group I member 2 (Homo sapiens) (UniProt O75469); test: CYP3A4 induction through human pregnane X receptor (PXR) by small molecules, qHTS assay (AID 1346984); further: nearly all actives have a fitted effect of over 40% in size
Procedure, shortened: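 qHTS, concentration-response format: HepG2 DPX-2 line, PXR/CYP3A4-luc. Exposure 24 h, 37C. Substrate Luciferin-IPA 3uM final, 3 h. Detection One-Glo, 30 min RT.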

[8] = biological target: Nuclear receptor subfamily 1 group I member 2 (Homo sapiens) (UniProt O75469); test: Human pregnane X receptor (PXR) activation by small molecules, qHTS assay (AID 1346985); further: nearly all actives have a fitted effect of over 40% in size; further: potency means the concentration at half of the fitted maximal effect
Procedure, shortened: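 DPX-2 cells (HepG2 co-transfected with a PXR response element and a CYP3A4-promoter luciferase construct) were seeded at 2,000 per well, rested 5 hr at 37C, then exposed to DMSO-dissolved compounds for 24 hr. Activation was read as luciferase luminescence.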

[9] = biological target: Cytochrome P450 2D6 (Homo sapiens) (UniProt P10635); test: Cytochrome P450 Family 2 Subfamily D Member 6 (CYP2D6) small molecule antagonists: luciferase reporter qHTS assay (AID 1671196); further: nearly all actives have a fitted effect of over 50% in size; further: potency means the concentration at half of the fitted maximal effect
Sequence of Cytochrome P450 2D6 (Homo sapiens) (P10635 whole entry, looked up): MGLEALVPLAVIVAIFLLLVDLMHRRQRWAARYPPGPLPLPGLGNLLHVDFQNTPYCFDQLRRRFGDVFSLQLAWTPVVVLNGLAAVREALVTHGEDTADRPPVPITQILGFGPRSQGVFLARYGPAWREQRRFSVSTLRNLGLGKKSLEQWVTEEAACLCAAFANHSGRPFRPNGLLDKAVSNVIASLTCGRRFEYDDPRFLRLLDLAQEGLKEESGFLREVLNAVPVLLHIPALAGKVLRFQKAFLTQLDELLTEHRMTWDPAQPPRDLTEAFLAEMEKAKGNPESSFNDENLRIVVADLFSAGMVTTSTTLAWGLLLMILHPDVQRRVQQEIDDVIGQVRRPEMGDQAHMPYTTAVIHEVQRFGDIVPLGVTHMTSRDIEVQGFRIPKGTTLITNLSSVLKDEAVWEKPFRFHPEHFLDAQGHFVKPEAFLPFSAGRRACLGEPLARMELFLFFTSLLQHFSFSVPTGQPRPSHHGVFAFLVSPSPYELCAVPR
Procedure, shortened: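 Luminescence (RLU), read 20 min after detection reagent, indicated CYP2D6 conversion of proluciferin to luciferin during a 1 h NADPH-dependent reaction at room temperature.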

[10] = biological target: Cytochrome P450 2C19 (Homo sapiens) (UniProt P33261); test: Cytochrome P450 Family 2 Subfamily C Member 19 (CYP2C19) small molecule antagonists: luciferase reporter qHTS assay (AID 1671197); further: nearly all actives have a fitted effect of over 65% in size; further: potency means the concentration at half of the fitted maximal effect
Sequence of Cytochrome P450 2C19 (Homo sapiens) (P33261 whole entry, looked up): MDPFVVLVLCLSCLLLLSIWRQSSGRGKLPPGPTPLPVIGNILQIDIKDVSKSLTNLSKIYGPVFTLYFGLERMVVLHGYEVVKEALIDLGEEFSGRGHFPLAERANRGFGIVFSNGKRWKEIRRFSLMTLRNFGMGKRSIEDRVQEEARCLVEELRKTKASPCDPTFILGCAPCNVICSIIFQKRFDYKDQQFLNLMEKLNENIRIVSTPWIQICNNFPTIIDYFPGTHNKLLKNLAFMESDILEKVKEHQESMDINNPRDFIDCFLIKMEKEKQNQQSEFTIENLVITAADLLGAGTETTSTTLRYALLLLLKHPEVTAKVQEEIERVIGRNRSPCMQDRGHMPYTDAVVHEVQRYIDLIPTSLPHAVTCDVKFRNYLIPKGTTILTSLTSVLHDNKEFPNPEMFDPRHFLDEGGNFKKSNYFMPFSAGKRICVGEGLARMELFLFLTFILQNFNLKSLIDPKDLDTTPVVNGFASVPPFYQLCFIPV
Procedure, shortened: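 CYP2C19 P450-Glo, 1536-well qHTS. Cpd + enzyme/proluciferin substrate 10 min RT; + NADPH regen, 37C 1 h; stop with luciferin detection reagent, 20 min RT, luminescence (RLU). Pos ctrl ketoconazole.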

[11] = biological target: Cytochrome P450 2C9 (Homo sapiens) (UniProt P11712); test: Cytochrome P450 Family 2 Subfamily C Member 9 (CYP2C9) small molecule antagonists: luciferase reporter qHTS assay (AID 1671198); further: nearly all actives have a fitted effect of over 50% in size; further: potency means the concentration at half of the fitted maximal effect
Sequence of Cytochrome P450 2C9 (Homo sapiens) (P11712 whole entry, looked up): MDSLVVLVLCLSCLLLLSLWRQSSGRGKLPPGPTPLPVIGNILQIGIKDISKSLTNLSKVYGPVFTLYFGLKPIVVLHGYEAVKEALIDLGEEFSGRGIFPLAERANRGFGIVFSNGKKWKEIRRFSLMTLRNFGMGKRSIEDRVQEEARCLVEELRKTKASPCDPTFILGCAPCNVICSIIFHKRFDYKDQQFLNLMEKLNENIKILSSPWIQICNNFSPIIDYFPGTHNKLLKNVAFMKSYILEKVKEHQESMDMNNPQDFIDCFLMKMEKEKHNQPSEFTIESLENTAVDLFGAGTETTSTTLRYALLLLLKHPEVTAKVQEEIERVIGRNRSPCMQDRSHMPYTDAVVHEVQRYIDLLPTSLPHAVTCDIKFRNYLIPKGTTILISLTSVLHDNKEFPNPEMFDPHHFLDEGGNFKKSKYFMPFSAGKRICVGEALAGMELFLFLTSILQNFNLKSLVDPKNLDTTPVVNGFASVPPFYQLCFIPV
Procedure, shortened: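 P450-Glo proluciferin substrate with CYP2C9 enzyme; 10 min RT preincubation, then NADPH regeneration 1 h at 37C; luciferin detection reagent 20 min RT, luminescence in relative luminescence units.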

[12] = biological target: Cytochrome P450 1A2 (Homo sapiens) (UniProt P05177); test: Cytochrome P450 Family 1 Subfamily A Member 2 (CYP1A2) small molecule antagonists: luciferase reporter qHTS assay (AID 1671199); further: nearly all actives have a fitted effect of over 50% in size; further: potency means the concentration at half of the fitted maximal effect
Sequence of Cytochrome P450 1A2 (Homo sapiens) (P05177 whole entry, looked up): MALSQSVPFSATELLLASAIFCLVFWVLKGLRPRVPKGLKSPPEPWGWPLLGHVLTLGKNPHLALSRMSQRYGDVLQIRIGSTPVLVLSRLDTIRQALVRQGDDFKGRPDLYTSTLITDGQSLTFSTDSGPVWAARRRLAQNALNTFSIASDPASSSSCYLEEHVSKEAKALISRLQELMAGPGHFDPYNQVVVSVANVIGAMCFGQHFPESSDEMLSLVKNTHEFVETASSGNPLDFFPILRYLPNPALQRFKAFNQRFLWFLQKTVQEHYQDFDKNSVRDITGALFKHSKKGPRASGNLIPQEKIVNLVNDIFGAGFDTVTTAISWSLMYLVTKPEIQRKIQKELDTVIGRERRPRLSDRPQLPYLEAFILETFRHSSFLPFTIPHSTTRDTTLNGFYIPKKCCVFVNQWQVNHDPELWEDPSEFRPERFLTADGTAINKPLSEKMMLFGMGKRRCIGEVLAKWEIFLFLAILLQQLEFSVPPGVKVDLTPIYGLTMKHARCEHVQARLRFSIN
Procedure, shortened: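 CYP1A2 turnover of a luminogenic substrate was quantified after 1 h with NADPH regeneration at room temperature. Furafylline served as positive control.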

[13] = biological target: Voltage-gated inwardly rectifying potassium channel KCNH2 (Homo sapiens) (UniProt Q12809); test: Human Ether-a-go-go-Related Gene (hERG) channel small molecule antagonists: fluorescence cell-based qHTS assay (AID 1671200);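 further: hERG-expressing U2OS cells given a thallium stimulus after FluxOR II dye loading; series mostly up to about 77 µM; nearly all actives have a fitted effect of over 50% in size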
Sequence of Voltage-gated inwardly rectifying potassium channel KCNH2 (Homo sapiens) (Q12809 whole entry, looked up): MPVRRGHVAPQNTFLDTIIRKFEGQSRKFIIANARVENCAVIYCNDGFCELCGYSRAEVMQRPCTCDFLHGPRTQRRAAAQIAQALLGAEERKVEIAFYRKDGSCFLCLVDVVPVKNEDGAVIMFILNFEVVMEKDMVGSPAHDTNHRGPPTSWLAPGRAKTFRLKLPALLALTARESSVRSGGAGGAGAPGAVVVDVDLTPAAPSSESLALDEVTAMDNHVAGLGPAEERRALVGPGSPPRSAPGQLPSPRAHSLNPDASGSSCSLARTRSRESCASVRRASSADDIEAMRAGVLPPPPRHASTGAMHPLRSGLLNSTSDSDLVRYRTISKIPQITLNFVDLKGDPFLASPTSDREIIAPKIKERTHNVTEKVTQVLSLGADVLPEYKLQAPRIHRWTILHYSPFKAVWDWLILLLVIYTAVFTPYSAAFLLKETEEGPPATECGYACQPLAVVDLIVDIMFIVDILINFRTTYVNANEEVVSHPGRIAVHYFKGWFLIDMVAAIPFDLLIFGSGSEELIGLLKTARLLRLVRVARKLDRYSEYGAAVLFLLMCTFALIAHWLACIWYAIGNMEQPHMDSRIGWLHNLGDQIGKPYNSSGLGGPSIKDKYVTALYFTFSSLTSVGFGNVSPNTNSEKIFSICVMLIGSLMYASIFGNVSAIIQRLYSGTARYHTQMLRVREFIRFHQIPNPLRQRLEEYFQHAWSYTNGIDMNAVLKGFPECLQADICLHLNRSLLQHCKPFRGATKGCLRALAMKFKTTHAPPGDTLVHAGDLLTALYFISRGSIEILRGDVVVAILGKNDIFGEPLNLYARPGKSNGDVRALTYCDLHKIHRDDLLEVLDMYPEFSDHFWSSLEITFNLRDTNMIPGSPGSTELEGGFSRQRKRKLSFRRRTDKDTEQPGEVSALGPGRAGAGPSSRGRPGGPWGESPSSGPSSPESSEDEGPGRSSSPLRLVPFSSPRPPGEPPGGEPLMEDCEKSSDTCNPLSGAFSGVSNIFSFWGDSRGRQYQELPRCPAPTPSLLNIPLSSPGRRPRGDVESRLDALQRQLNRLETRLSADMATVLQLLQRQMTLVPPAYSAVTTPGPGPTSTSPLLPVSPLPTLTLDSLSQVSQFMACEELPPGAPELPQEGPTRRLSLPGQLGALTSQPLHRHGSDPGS
Procedure, shortened: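 First, 1000 cells per well are seeded and cultured overnight at 37 C. Next, FluxOR II dye is loaded for 1 h at room temperature, protected from light. After 10 more minutes, stimulus is added and fluorescence is read.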

[14] = biological target: Cytochrome P450 3A4 (Homo sapiens) (UniProt P08684); test: Cytochrome P450 Family 3 Subfamily A Member 4 (CYP3A4) small molecule antagonists: luciferase reporter qHTS assay (AID 1671201); further: nearly all actives have a fitted effect of over 50% in size; further: potency means the concentration at half of the fitted maximal effect
Sequence of Cytochrome P450 3A4 (Homo sapiens) (P08684 whole entry, looked up): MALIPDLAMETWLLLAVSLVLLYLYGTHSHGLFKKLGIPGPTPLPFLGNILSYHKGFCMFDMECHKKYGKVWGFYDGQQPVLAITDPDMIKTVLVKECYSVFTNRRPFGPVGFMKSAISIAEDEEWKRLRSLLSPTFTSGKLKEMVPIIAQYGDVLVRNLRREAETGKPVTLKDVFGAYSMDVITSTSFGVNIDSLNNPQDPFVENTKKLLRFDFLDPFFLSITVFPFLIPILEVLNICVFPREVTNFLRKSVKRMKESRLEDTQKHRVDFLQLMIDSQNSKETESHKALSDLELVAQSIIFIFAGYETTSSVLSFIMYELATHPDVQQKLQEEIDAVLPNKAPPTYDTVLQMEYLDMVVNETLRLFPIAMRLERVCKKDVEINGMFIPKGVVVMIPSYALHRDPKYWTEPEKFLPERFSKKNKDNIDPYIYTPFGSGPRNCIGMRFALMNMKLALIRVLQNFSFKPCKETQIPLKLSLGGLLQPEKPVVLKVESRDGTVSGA
Procedure, shortened: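 Enzyme and proluciferin substrate are mixed with test chemicals for 10 min, then NADPH regeneration system drives turnover for 1 h at room temperature. A detection reagent halts the reaction; luminescence after 20 min gives relative activity.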

Row | Structure (SMILES) | Potency [1] | Potency [2] | outcome [3] | Potency [4] | Potency [5] | max activation [6] | Potency [7] | Potency [8] | Potency [9] | Potency [10] | Potency [11] | Potency [12] | Potency [13] | Potency [14]
1 | CCCCNC(=O)NS(=O)(=O)c1ccc(N)cc1 | inactive | inactive | inactive | inactive | inactive | -2.23% (inactive) | inactive | inactive | inactive | inactive | inactive | inactive | inactive | inactive
2 | O=C(OCc1ccccc1)c1ccccc1 | inactive | inactive | inactive | inactive | inactive | 0.688% (inactive) | inactive | inactive | inactive | 31.8 µM (active) and 39.9 µM (active) and 17.4 µM (active) | 40 µM (active) and 63.3 µM (active) | 31.8 µM (active) and 35.6 µM (active) and 13.8 µM (active) | inactive | inactive
3 | CC(O)COc1ccccc1 (configuration not stated) | inactive | inactive | inactive | inactive | inactive | -1.1% (inactive) | inactive | inactive | inactive | inactive | – | inactive | inactive | inactive
4 | COc1ccc(O)cc1 | inactive | inactive | inactive | inactive | inactive | -2.37% (inactive) | inactive | inactive | 27.2 µM (active) and inactive | 34.3 µM (active) and inactive | inactive | inactive | inactive | inactive
5 | CC1(C)O[C@@H]2[C@@H](CO[C@@]3(COS(N)(=O)=O)OC(C)(C)O[C@@H]23)O1 | inactive | inactive | inactive | inactive | inactive | -4.73% (inactive) | inactive | inactive | inactive | 4.9 µM (active) | inactive | inactive | inactive | inactive
6 | C/C=C/c1ccc(O)c(OC)c1 | inactive | inactive | inactive | inactive | inactive | 6.95% (inactive) | inactive | inactive | inactive | 7.96 µM (active) and 39.9 µM (active) and 8.71 µM (active) | – | 20 µM (active) and 22.4 µM (active) and 11.5 µM (active) | inactive | –
7 | Cc1ccc(O)c(-n2nc3ccccc3n2)c1 | inactive | inactive | inactive | inactive | 27.1 µM (active) and 27.3 µM (active) and 23.7 µM (active) | -1.88% (inactive) | inactive | 14.1 µM (active) | 31.5 µM (active) and 35.6 µM (active) and 30.9 µM (active) | 7.05 µM (active) and 10 µM (active) | 8.87 µM (active) and 7.1 µM (active) and 8.71 µM (active) | 2.23 µM (active) and 1.42 µM (active) and 2.57 µM (active) | inactive | 22.3 µM (active) and 25.2 µM (active)
8 | CCN1CCCC1=O | inactive | inactive | inactive | inactive | inactive | 3.15% (inactive) | inactive | inactive | inactive | inactive | – | inactive | inactive | inactive
9 | CCN(CC)CCOC(=O)c1ccc(N)cc1 | inactive | inactive | inactive | inactive | inactive | -0.318% (inactive) | inactive | inactive | 5.95 µM (active) and 15.5 µM (active) | inactive | inactive | inactive | inactive | inactive
10 | Cc1c(N(C)CS(=O)(=O)O)c(=O)n(-c2ccccc2)n1C | inactive | inactive | inactive | inactive | inactive | -2.23% (inactive) | inactive | inactive | inactive | – | – | – | inactive | inactive
11 | CCCCCCCCCCCCCC(=O)OC(C)C | inactive | inactive | inactive | inactive | inactive | -1.74% (inactive) | inactive | inactive | inactive | inactive | inactive | inactive | inactive | inactive
12 | CCCCC/C(C=O)=C\c1ccccc1 | inactive | inactive | inactive | inactive | inactive | -0.992% (inactive) | inactive | inactive | 63.4 µM (active) and inactive | 35.6 µM (active) and 39.9 µM (active) and inactive | 39.9 µM (active) | 28.3 µM (active) and 35.6 µM (active) and 5.49 µM (active) | inactive | inactive
13 | C[C@]12C[C@H](O)[C@H]3[C@@H](CCC4=CC(=O)CC[C@@]43C)[C@@H]1CC[C@@H]2C(=O)CO | inactive | inactive | inactive | inactive | 8.65 µM (active) and 38.6 µM (active) | -5.48% (inactive) | inactive | inactive | inactive | – | – | – | inactive | inactive
